From PubChem BioAssay (NCATS)
Records with an inconclusive call do not appear. Where a call stands in place of a potency, no number is given. Unmarked numbers belong to inactive results. The source made the active and inactive calls. Calls follow the shape of the dose curve; as a rule, active = well fitted cell-killing curve with a large enough effect; inconclusive = small, poorly fitted or top-dose-only effect, or effect the other way; inactive = flat fitted curve, though single readings scatter.

Experiments:
Tov-21-G = assay: Primary qHTS to identify gynecologic anti-cancer compounds using libraries of approved drugs and bioactive compounds (AID 1345084); conditions: Gynecologic cancer cell panel viability, ATPlite luminescence, 48 h; series mostly up to 57.5 µM; also: nearly all actives have a fitted effect of over 55% in size
Summary of the method: (§1)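 Cells, 1,000 per well, were allowed to settle for 16 h at 37 C before compound addition. Five concentrations were tested for 48 h, and viability was read by ATPlite luminescence after 15 min at room temperature.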

Tov112D = assay: as above; conditions: Gynecologic cancer cell panel viability, ATPlite luminescence, 48 h; series mostly up to 57.5 µM
Summary of the method: as §1
Potency is read from the fitted curve at half-maximal effect.

SMILES	Potency (Tov-21-G)	Potency (Tov112D)	activity change, negative = cytotoxicity (Tov-21-G)	activity change, negative = cytotoxicity (Tov112D)
Cc1cc(F)ccc1[C@H]1C[C@@H](N2CCN3C(=O)CC[C@H]3C2)CCN1C(=O)N(C)[C@H](C)c1cc(C(F)(F)F)cc(C(F)(F)F)c1	inactive	inactive		
C=C[C@H](/C=C\c1ccc(O)cc1)c1ccc(O)cc1	inactive	inactive		
Cc1csc2c(N[C@@H](C)CN3CCN(S(=O)(=O)c4ccc(Cl)c(Cl)c4)CC3)ncnc12	inactive	inactive		
C=C1CC2OC(=O)C(=C)C2C(O)/C=C(\C)CCC1O (centres undefined)	inactive	inactive		
O=C(Nc1ccccc1)N1CCC(Cc2cnc3ccccc3c2)CC1	inactive	inactive		
Cc1noc(C)c1-c1cc(O)cc(C(O)c2ccccc2)c1 (centres undefined)	inactive	inactive		
Cc1cccc(-c2[nH]ncc2-c2ccc(F)c(-c3cnn(CCO)c3)c2)n1	inactive	inactive		
Cc1cc(CS(=O)(=O)c2ccccc2)cc(OCc2ccc(CN3CCCC3CO)cc2)c1 (centres undefined)	inactive	inactive		
COc1cc(-c2nc(N[C@H](CO)Cc3ccccc3)ccc2C(=O)NCCOc2ccccc2)cc(OC)c1OC	inactive	inactive		
Cc1c(C(=O)NCc2cccnc2)nn(-c2ccc(Cl)cc2Cl)c1-c1ccc(Cl)cc1	inactive	inactive		
Cn1nc(C(C)(C)C)cc1C(=O)N[C@@H](Cc1cccc(Cl)c1)C(=O)NCC#N	inactive	inactive		
O=C(Nc1ccc(Cl)cc1)Nc1cccc(-c2cccc(N3CCCC3)n2)c1	inactive	inactive		
C=C1C(=O)OC2CC3(C)C(O)C(=O)C=C(C)C3CC12 (centres undefined)	inactive	inactive		
COc1cc2c(cc1O)C1(Cc3ccc4c(c3C1O)OCO4)[N+](C)([O-])CC2 (centres undefined)	inactive	inactive		
C#CCOc1ccc2c(c1)c(-c1ccc(C(C)C)cc1)nc(=O)n2C(C)C	inactive	inactive		
N#Cc1cc(C2=Nc3ccc(Br)cc3NC(=O)C2)ccn1	inactive	inactive		
C#CCCCn1cc(-c2cccc3c2N[C@H](C)CC(=O)N3)cn1	inactive	inactive		
COc1cc(/C=C2\CCCN([C@@H](C)c3ccc(F)cc3)C2=O)ccc1-n1cnc(C)c1	inactive	inactive		
COc1ccc2c(c1)C(C(=O)N(Cc1ccc(N(C)C)cc1)c1ccc(C(C)C)cc1)CCC2 (centres undefined)	inactive	inactive		
CCCCOc1ccc(S(=O)(=O)n2c(C)nc3ccccc32)cc1	inactive	inactive		
COc1ccc(CN2CCN(C(=O)CCNC(=O)c3ccc(C(C)(C)C)cc3)CC2)cc1	inactive	inactive		
CC(=O)O[C@]1(C(C)=O)CC[C@H]2[C@@H]3CCC4=CC(=O)CCC4=C3[C@@H](c3ccc(N(C)C)cc3)C[C@@]21C	inactive	inactive		
CC(=O)OC[C@]12[C@H](OC(C)=O)C(=O)[C@@H]3[C@@H](O)[C@@]14O[C@@]3(C)COC(=O)c1cccnc1[C@@H](C)[C@H](C)C(=O)O[C@@H]([C@H](O)[C@@H]2OC(C)=O)[C@]4(C)O	inactive	inactive		

SMILES	Potency (Tov-21-G)	Potency (Tov112D)	activity change, negative = cytotoxicity (Tov-21-G)	activity change, negative = cytotoxicity (Tov112D)
C=CC(=O)N1CC(N2CCN(C(=O)CNc3cc(C4CC4)c(Cl)cc3O)CC2)C1	inactive	inactive		
CC(C)[C@@H](c1ccc(C(F)(F)F)cc1CN(Cc1cc(C(F)(F)F)cc(C(F)(F)F)c1)c1nnn(C)n1)N1CCC(C(=O)O)CC1	inactive	inactive		
C=C1C(=O)O[C@H]2C1CCC(C)=C1C(=O)C=C(C)[C@@]12O (some centres undefined)	inactive	inactive		
O=C(/C=C/c1ccccc1O)O[C@@H]1O[C@H](CO)[C@@H](O)[C@H](O)[C@H]1O	inactive	inactive		
COc1ccncc1C(=O)NC(=O)Nc1ccc(-c2ccccc2)c(C(F)(F)F)c1	inactive	inactive		
CCCOc1ccc(S(=O)(=O)N2CCN(CCO)CC2)cc1-c1nc2c(CCC)cn(CC)c2c(=O)[nH]1	inactive	inactive		
C=C1C(=O)O[C@@H]2C=C(COC(C)=O)CC/C=C(\CO)CC[C@@H]12	inactive	inactive		
Cc1cc(F)c(C(=O)Nc2cccc(-c3nncn3C(C)C)n2)cc1-n1cnc(C2CC2)c1	inactive	inactive		
OC[C@H]1O[C@@H](OC/C=C/c2ccc(O)cc2)[C@H](O)[C@@H](O)[C@@H]1O	inactive	inactive		
CC(CCC1(O)OC2CC3C4CC=C5C[C@@H](O[C@@H]6O[C@H](CO)[C@@H](O[C@@H]7O[C@@H](C)[C@H](O)[C@@H](O)[C@H]7O)[C@H](O)[C@H]6O[C@@H]6O[C@@H](C)[C@H](O)[C@@H](O)[C@H]6O)CC[C@]5(C)C4CC[C@]3(C)[C@@]2(O)[C@@H]1C)CO[C@@H]1O[C@H](CO)[C@@H](O)[C@H](O)[C@H]1O (some centres undefined)			0.779% [at 11.6 µM]	-0.117% [at 11.6 µM]
C=C1CCCC2(C)CCC(C(C)(C)OC3OC(C)C(O)C(O)C3OC(=O)/C(C)=C\C)CC12 (centres undefined)	inactive	inactive		
Cc1nc2c(C(F)(F)F)cccc2nc1-c1ccc(-c2cccc(S(C)(=O)=O)c2)cc1	inactive	inactive		
O=c1ccc2ccc(OCCCCN3CCN(c4cccc5sccc45)CC3)cc2[nH]1	inactive	inactive		
N#Cc1ccc(COC[C@H]2O[C@@H](n3c(NCc4ccc(Cl)c(Cl)c4)nc4c(N)ncnc43)[C@H](O)[C@@H]2O)cc1	inactive	inactive		
C/C=C/CCC1Cc2cc(O)c(CCCC)c(O)c2C(=O)O1 (centres undefined)	inactive	inactive		
O=C(NCCCc1ccccc1)C1CCC(CNS(=O)(=O)c2cccc3nsnc23)CC1 (centres undefined)	inactive	inactive		
CC(C)(O)c1ccc2c(c1)ncn2-c1cccc(-c2ccccc2C#N)c1	inactive	inactive		
O=C(O)c1cccc(-c2ccc(-c3cn(C(=O)N4CCCCC4Cc4ccccc4)nn3)cc2)c1 (centres undefined)	inactive	inactive		
Cc1cc2c(N3CCCC3)nc(N3CCCC3)nc2n1C	inactive	inactive		
N#Cc1cnc2c(Cl)cc(NCc3cn(CCN4CCCCCC4)nn3)cc2c1Nc1ccc(F)c(Cl)c1	inactive	inactive		
CC(=O)O[C@@H]1CC2C(C)(C)C(=O)C=C[C@]2(C)C2CC[C@@]3(C)[C@H](c4ccoc4)OC(=O)[C@H]4O[C@]43[C@@]21C (some centres undefined)	inactive	inactive		
C=CC(C)(O)CC[C@@H]1[C@@]2(C)CCCC(C)(C)C2CC[C@@]1(C)O (some centres undefined)	inactive	inactive		
CC(=O)O[C@@H]1CC[C@@]2(C)[C@H](CC[C@@H]3[C@@H]2C[C@H](OC(C)=O)[C@]2(C)[C@@H](C(C)=O)CC[C@@H]32)C1	inactive	inactive		

SMILES	Potency (Tov-21-G)	Potency (Tov112D)	activity change, negative = cytotoxicity (Tov-21-G)	activity change, negative = cytotoxicity (Tov112D)
O=C(Nc1ccn(Cc2ccc(O)cc2C(F)(F)F)n1)c1c(F)cccc1F	inactive	inactive		
Cc1nc(C#Cc2ccnc(Cl)c2)c(C)n1-c1ccc(F)cc1	inactive	inactive		
Clc1ncoc1-c1c[nH]c2ccccc12	inactive	inactive		
COc1cc(N(C)CCN(C)C)c(N)cc1Nc1nccc(-c2cn(C)c3ccccc23)n1	inactive	inactive		
CC(CCC1(O)OC2CC3C4CC=C5CC(O[C@@H]6O[C@H](CO)[C@@H](O[C@@H]7O[C@@H](C)[C@H](O)[C@@H](O)[C@H]7O)[C@H](O)[C@H]6O[C@@H]6O[C@@H](C)[C@H](O)[C@@H](O)[C@H]6O)CCC5(C)C4CCC3(C)C2C1C)CO[C@@H]1O[C@H](CO)[C@@H](O)[C@H](O)[C@H]1O (some centres undefined)			-14.2% [at 11.6 µM]	-1.44% [at 11.6 µM]
CC(C)(Cc1ccccc1)NCC(O)c1ccc(O)c(NS(C)(=O)=O)c1 (centres undefined)	inactive	inactive		
N#Cc1ccc(-c2ccc(S(=O)(=O)Nc3cccc(N)n3)cc2)cc1	inactive	inactive		
CCCCCCOC(=O)/N=C(\N)c1ccc(NCc2nc3cc(C(=O)N(CCC(=O)OCC)c4ccccn4)ccc3n2C)cc1	inactive	inactive		
CCC(C)(OC(C)=O)C(=O)O[C@H]1[C@H](OC(C)=O)[C@]2(CO)[C@H](O)[C@H](O)[C@]3(C)C(=CCC4[C@@]5(C)CC[C@H](O[C@@H]6O[C@H](C(=O)O)[C@@H](O)[C@H](O[C@@H]7OC[C@H](O)[C@H](O[C@@H]8OC[C@H](O)[C@H](O)[C@H]8O)[C@H]7O)[C@H]6O[C@@H]6O[C@H](CO)[C@@H](O)[C@H](O)[C@H]6O)C(C)(C)C5CC[C@]43C)[C@@H]2CC1(C)C (some centres undefined)			-3.66% [at 6.55 µM]	-10.5% [at 6.55 µM]
O=c1cc(N2CCN(c3cccc(C(F)(F)F)c3)CC2)[nH]c(=O)n1C1CCCCC1	inactive	inactive		
O=C(NCCCN1CCOCC1)c1cnn2c(-c3ccccc3)cc(-c3ccccc3)nc12	inactive	inactive		
CCNC1(C(N)=O)CN(c2nc(C)nc3c(-c4ccc(Cl)cc4)c(-c4ccccc4Cl)nn23)C1	inactive	inactive		
O=S(=O)(NCc1cccc2ccccc12)c1cc(Cl)c(Oc2cccc(N3CCNCC3)c2)s1	inactive	inactive		
C=C1/C(=C/C=C2\CCC[C@@]3(C)C2CCC3[C@H](C)/C=C/[C@@H](O)C2CC2)C[C@@H](O)C[C@@H]1O (some centres undefined)	inactive	inactive		
CN(C)CC#CCCC(=O)C(O)(c1ccccc1)C1CCC1 (centres undefined)	inactive	inactive		
COC1CCN(C(=O)c2cc(Cc3n[nH]c(=O)c4ccccc34)ccc2F)CC1	inactive	inactive		
CC(C)C[C@@H](C(=O)N[C@@H](Cc1ccc(OCc2ccccc2)cc1)C(=O)NC(C)(C)C)N(C)Cc1ccc(C(C)(C)C)cc1	inactive	inactive		
O=C(NS(=O)(=O)c1ccc(Br)s1)c1ccc(Cl)cc1Cl	inactive	inactive		
CCCN(CCc1ccsc1)C1CCc2c(O)cccc2C1 (centres undefined)	inactive	inactive		
CCc1c[nH]c2ncnc(N3CC[C@](N)(CNC(=O)c4ccc(F)cc4F)C3)c12	1 µM (active)	inactive		
C/C=C/C1=CC2=C(CO1)C(=O)C(C)(OC(=O)c1c(C)cc(O)cc1OC)C(O)C2 (centres undefined)	inactive	inactive		
